This is part of a sample that, as a whole, favours compounds with a hit. Of some 83,000 tested, about 20% had one in any assay.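 Percent growth is the endpoint: 0 to 100 indicates growth inhibition (40 means 60% inhibition), 0 means no net growth, and negative values indicate cell death.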 Activity calls are given as the source filed them. Rule for the calls: active = growth percent below 10; inactive = the rest.
system: T-47D breast; assay: NCI-60 one-dose screen, 48 h (100 = growth as untreated, 0 = no growth, -100 = all killed); settings: 10 µM unless noted

Row | SMILES | growth
1 | C=C1C(=O)O[C@H]2[C@H]1CC/C(COC(=O)/C=C\C(=O)NCc1ccc(Cn3c(=O)sn(CCCC)c3=O)cc1)=C\CC[C@@]1(C)O[C@@H]21 | -39% (active)
2 | CN1C[C@@H](c2ccc(Cl)cc2)[C@]2(NC(=S)N(c3ccc(F)c(Cl)c3)C2=O)[C@@]12C(=O)NC1C=CC(Cl)=C[C@H]12 (stereo not given in full) | 21% (inactive)
3 | c1ccc2[nH]c(SSc3nc4ncncc4[nH]3)nc2c1 | 46.5% (inactive)
4 | CCCCCOC(=O)c1cccc(NC(=O)CN(CC)CC)c1 | 91.9% (inactive)
5 | CN(CCCCCCCCNc1ccnc2ccccc12)Cc1ccc(-c2ccc(-c3ccc(C#N)cc3)s2)cc1 | -33.6% (active)
6 | CN(C)c1ccc2cc(-c3ccc(Cl)c(Cl)c3)c(N)nc2c1 | 18.6% (inactive)
7 | CCN(CC)CC(=O)Nc1cccc(C(=O)OC(C)C)c1 | 92% (inactive)
8 | CN(C)S(=O)(=O)n1cnc([C@@H]2[C@@H]3C(=O)OC[C@@H]3C[C@]23N=CN(Cc2ccccc2)C3=O)c1 | 102% (inactive)
9 | O=C(Oc1ccc([N+](=O)[O-])cc1)c1ccc(CBr)cc1 | 125% (inactive)
10 | CCN(CC)CCOc1ccc(/C(=C(\C)c2ccc(F)c(OC)c2)c2ccc(Cl)cc2)cc1 | 18.8% (inactive)
11 | CCOC(=O)c1nnn(C(Cc2ccccc2Cl)C(=O)OCC)c1C (stereo not given) | 97.6% (inactive)
12 | COc1ccc2c(c1)/C(=C\c1sc(=S)[nH]c1O)C(C(=O)O)=N2 | 94.3% (inactive)
13 | Cc1cc(Cc2cc(C)cc(C(C)(C)C)c2O)c(O)c(C(C)(C)C)c1 | 9.69% (active)
14 | N#Cc1c(N)nc2c(nnn2-c2cccc(Br)c2)c1N | 67.1% (inactive)
15 | O=C(NCc1cn(Cc2cccc(Oc3ccccc3)c2)nn1)c1cccnc1NCc1ccc(Cl)cc1 | 31.9% (inactive)
16 | Nc1ccc(-c2cc3c(Nc4ccc(OCc5cccc(F)c5)c(Cl)c4)ncnc3s2)cc1 | 15.4% (inactive)
17 | COc1cccc(-c2nc3sccn3c2-c2ccnc(NCCNS(=O)(=O)c3c(Cl)cccc3Cl)c2)c1 | 6.81% (active)
18 | CC(=O)OCCc1ccccc1 | 66.7% (inactive)
19 | NS(=O)(=O)Oc1ccc(-c2sc3cc(O)ccc3c2C(=O)c2ccc(OCCN3CCCCC3)cc2)cc1 | 86.6% (inactive)
20 | NC(=O)c1c(NC(=O)c2ccc(C(F)(F)F)cc2Cl)sc2c1CCC(=O)C2 | -21.2% (active)
21 | Cc1c(C)c2c(c(C)c1NC(=O)/C=C\C(=O)O)CCC(C)(CCCC(C)CCCC(C)CCCC(C)C)O2 (stereo not given) | 54.5% (inactive)
22 | Cl.Fc1c[c-]c(-c2ccccn2)c(F)c1.[Pt].c1ccc([PH+](C[PH+](c2ccccc2)c2ccccc2)c2ccccc2)cc1 | -56.2% (active)
23 | O=C(Nc1ccccc1)c1sc(-c2cccc(C(F)(F)F)c2)cc1O | 59.3% (inactive)
24 | COc1ccc(/C(C)=N/NS(=O)(=O)c2ccc(C)cc2)cc1OC | 87.8% (inactive)
25 | O=C(CC12CC3CC(CC(C3)C1)C2)NCCOCCOCCOCCNC(=O)c1cc2c(o1)C(=O)c1ccccc1C2=O | 1.06% (active)

— PubChem BioAssay (NCI)
